According to PubChem BioAssay AID463173 (ICCB-Longwood Screening Facility, Harvard Medical School, 2010):
Among all 52,000 compounds or so, about 1,700 (3.3%) were called active. The sample as a whole holds a higher share of actives than the screen did. Unmarked numbers belong to inactive results. No stated cut-off is given here; in the data, active means survival mostly below about 52% (no sharp cut-off); inactive means mostly above about 56%.

What follows are compounds tested on Wild type (assay: S. aureus survival, RN4220 and DeltatarO strains – OD600, teichoic acid synthesis inhibitors, primary screen (AID 463173)). Conditions: S. aureus RN4220 wild type/DeltatarO growth, OD600, 18 h, active compounds read low, screened at 18.75 µg/mL (by protocol).
For `Cc1ccc(C)c(N2CCN(C(=O)c3ccc(NC(=O)c4nsc5ccccc45)cc3)CC2)c1`, the survival was 63%. With `C#CCSc1nc2sc3c(c2c(=O)n1Cc1ccccc1)CCCC3` the survival was 44%. For `CCc1ccccc1NC(=O)Cn1c(=O)ccc2cc(S(=O)(=O)N3CCCC3)ccc21`, the survival was 64%. `Cc1ccc(NS(=O)(=O)c2ccc3[nH]c4c(c3c2)CCCCCC4)cc1` showed a survival of 71%. With `Cc1nc2ccccn2c(=O)c1NC(=O)c1ccc(C(F)(F)F)cc1` the survival was -2% (active). `CCOc1ccc(CCNC(=O)Cn2c(C)c3cnn(-c4ccccc4)c(=O)c3c2C)cc1` was tested, and the survival was 95%. With `CCCn1c(=O)n(-c2ccccc2)c(=O)c2sc3ccccc3c21` the survival was 93%. Work on `CCC(=O)C1=C(c2ccc(F)cc2)N(C(=O)CC)n2c(nnc2-c2ccc(OC)cc2)S1` yielded a survival of 53%. With `COc1ccc(-c2nc(-c3ccccc3)c(-c3ccc(F)cc3)[nH]2)c(OC)c1C` the survival was 15% (active). In the case of `O=C(Nc1ccccc1F)c1oc2ccccc2c1NC(=O)c1c(F)cccc1F`, the survival is reported as 53%. In the case of `CCCn1c(N2CCN(C(=O)Nc3ccc(OC)cc3)CC2)nc2ccccc21`, the survival is reported as 94%. `Cc1ccc(F)cc1NC(=O)c1ccc(Cn2nc(N3CCN(c4ccccc4)CC3)ccc2=O)o1` showed a survival of 127%. `COCCCNC(=O)C1CCCN(C(=O)c2cnn(-c3ccc(F)cc3)c2-n2cccc2)C1` (centres undefined) gave a survival of 128%. With `CCN(CC)C(=O)c1sc2c(c1C)c(=O)n(-c1ccc(C)c(C)c1)c(=O)n2Cc1cc(=O)n2c(C)cccc2n1` the survival was 22%. `CC(C)c1ccc(Cn2c(COc3ccccc3)nc3ccccc32)cc1` was tested, and the survival was -1% (active). For `COc1ccc(-c2nc3cc(C(C)C)ccc3o2)cc1NC(=O)c1ccc(C)c(Cl)c1`, the survival was 5% (active). With `COc1ccc2cc3cc(C(=O)Nc4cc(C)c(Cl)cc4OC)oc3nc2c1` the survival was 88%. `O=S(=O)(NCc1nc2cccnc2n1Cc1ccccc1Cl)c1ccc(F)c(Cl)c1` showed a survival of 76%. With `CCCCNC(=O)CSC1=Nc2ccccc2C2=NC(CCC(=O)NCc3ccccc3OC)C(=O)N12` (centres undefined) the survival was -2% (active). For `Cc1ccc(-c2cc(C(=O)Nc3c(C(=O)c4ccc(C)c(F)c4)oc4ccccc34)no2)cc1`, the survival was 93%. In the case of `Cc1cccc(-c2nc3c4ccccc4nc(NCCc4ccccc4)n3n2)c1`, the survival is reported as 3% (active). For `Cc1cccc(Nc2nnc(-c3ccc(C)c(S(=O)(=O)N4CCN(C)CC4)c3)c3ccccc23)c1`, the survival was 147%. With `COc1ccc(OCC(=O)N2CCN(C(=O)c3cccc(OC)c3)CC2)cc1` the survival was 88%. In the case of `CCOC(=O)Cn1c(=O)n(-c2ccccc2OC)c2nc(-c3ccccc3)nc(C(N)=O)c21`, the survival is reported as -3% (active). `O=C(CCC1N=C2c3ccccc3N=C(SCC(=O)Nc3ccccc3F)N2C1=O)NCc1ccccc1` (centres undefined) gave a survival of 76%. `Cc1ccccc1Nc1sc(C(=O)c2ccccc2)c(N)c1C(=O)NCc1ccc(Cl)cc1` gave a survival of 73%. `CCc1ccccc1N(C)C(=O)c1cc2c(Cl)nc3ccc(C)cc3c2s1` was tested, and the survival was 0% (active). `CC(=O)N1N=C(N)SC1c1ccccc1` (centres undefined) was tested, and the survival was 104%. For `CCN(CC)c1ccc(C(=O)N2CCC(c3ccncc3)CC2)cc1`, the survival was 85%. Work on `COc1cc(C2CC(=O)N(Cc3ccc(F)cc3)c3ccccc3S2)cc(OC)c1OC` (centres undefined) yielded a survival of 72%. `Cc1cccc(N2CCN(S(=O)(=O)c3ccc(F)c(C(=O)Nc4cccc(Cl)c4C)c3)CC2C)c1` (centres undefined) was tested, and the survival was 100%. Compound `Cc1ccc(CN2CCC(CNC(=O)Nc3cccc(Cl)c3C)C2)cc1` (centres undefined) has a survival of 88%. In the case of `CCCCN1C(C(=O)c2ccccc2)=C(OC(C)=O)c2ccccc2S1(=O)=O`, the survival is reported as -2% (active). For `CCc1ccccc1NC(=O)Cn1c(SCc2ccc(F)cc2)nc2ccncc21`, the survival was 48%. `CC1=C(C(=O)OC2CCCC2)C(c2c(F)cccc2Cl)CC(=O)N1` (centres undefined) was tested, and the survival was 87%. For `Cc1ccc(Cl)cc1N1CCN(CCNC(=O)Nc2ccccc2Cl)CC1`, the survival was 98%. With `COc1ccc(CNC(=O)c2cccn2-c2nnc(N3CCCC3)s2)c(OC)c1` the survival was 81%. With `CCC(C(=O)Nc1cccc(C#N)c1)n1nc(-c2ccccc2)ccc1=O` (centres undefined) the survival was 79%. In the case of `CC(=O)N1CCc2cc(CNC(=O)Nc3ccc(Br)c(C)c3)ccc21`, the survival is reported as 85%. Compound `CC1CCN(c2nc(-c3ccc(Br)cc3)nc3ccccc23)CC1` has a survival of 105%. For `CCC(=O)N1CCc2cc(Br)cc(S(=O)(=O)N3CCCC(C(=O)Nc4ccc(C(C)C)cc4)C3)c21` (centres undefined), the survival was 106%. `CCc1ccc(-n2c(N3CCN(c4cccc(C)c4C)CC3)nc3ccccc3c2=O)cc1` gave a survival of 81%. `CCOC(=O)c1ccc(NC(=O)Cn2cc(C(=O)c3ccc(CC)cc3)c(=O)c3ccc(C)nc32)cc1` was tested, and the survival was 143%. `CCSc1oc(-c2cccs2)nc1S(=O)(=O)c1ccc(Br)cc1` gave a survival of 51%. Work on `Cc1nn(C(=O)c2cccc([N+](=O)[O-])c2C)c(C)c1S(=O)(=O)N1CCOCC1` yielded a survival of 64%. With `Cc1nc(N2CCCC2)c2c(C(=O)N3CCN(c4cc(Cl)ccc4C)CC3)c(C)oc2n1` the survival was 99%. In the case of `COc1ccc2[nH]cc(CCN=C(NC(=O)c3ccccc3C)Nc3nc(C)cc(C)n3)c2c1`, the survival is reported as 41%. Work on `CCCN(CCC)C(=O)c1cc2c(=O)n3cccc(C)c3nc2s1` yielded a survival of 80%. For `COc1cccc(CNC(=O)C(=O)Nc2c3c(nn2-c2ccccc2)CSC3)c1`, the survival was 66%. For `Cc1nc(N2CCOCC2)c2c(C(=O)N3CCN(c4cccc(C(F)(F)F)c4)CC3)c(C)oc2n1`, the survival was 79%. With `O=S(=O)(NCCc1cn2ccsc2n1)c1ccc(Cl)cc1` the survival was 129%. In the case of `COC(=O)c1cc(S(=O)(=O)N2CCN(c3ccc(F)cc3)CC2)cn1C`, the survival is reported as -6% (active). For `O=C1CCCc2c1cc(C(=O)Nc1ccc(Cl)cn1)c(=O)n2-c1ccccc1`, the survival was 110%. With `CCCN(C(=O)c1cc2c(Cl)nc3ccccc3c2s1)c1cccc(C)c1` the survival was 1% (active). `CCOc1cc(C2CC(=O)Nc3c2c(C)nn3-c2nc(C)cc(C)n2)ccc1O` (centres undefined) showed a survival of 83%. Compound `Fc1ccc(-n2ncc3c(NC4CCCCCC4)ncnc32)cc1` has a survival of 76%. In the case of `CCCCSc1nc(-c2ccc(OC)cc2)ccc1C#N`, the survival is reported as 28%. `Cc1nc(C)c(-c2csc(NCc3ccccc3)n2)s1` was tested, and the survival was 123%. `CC(=O)Nc1nonc1-c1nc2ccccc2n1Cc1ccccc1Br` was tested, and the survival was 97%.
